Measurements from PubChem BioAssay (EPA / NIEHS).
Results filed as inconclusive are left out. Active and inactive are the calls of the source. The calls were made as follows: active = hit-call score of the fitted dose curve at least 0.9, where 1 is the maximum; inconclusive = response in the unintended direction; inactive = score below 0.9.

Experiment: CCTE_Harrill_HTTr_CellCount_MCF7: CCTE's Cell Proliferation Assessment for the High-Throughput Transcriptomics (HTTr) Platform, Harrill Lab (AID 2284012);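 also: intended direction is loss of nuclei count meaning fewer cells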
Procedure, shortened: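 Cell count from high-content imaging of Hoechst-labeled nuclei serves as viability/growth readout. Chemicals were applied to MCF-7 cells in eight concentrations for six hours, with fitting in both directions relative to DMSO.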

Compound | outcome
CC(=O)OC1CCCCC1C(C)(C)C (stereo not drawn) | inactive
CCCCC(C=O)CC (stereo not drawn) | inactive
CC(=O)c1ccc(S(=O)(=O)NC(=O)NC2CCCCC2)cc1 | inactive
CC(C)(CO)C(O)C(=O)NCCCO (stereo not drawn) | inactive
O=C(O[C@@H]1Cc2c(O)cc(O)cc2O[C@@H]1c1cc(O)c(O)c(O)c1)c1cc(O)c(O)c(O)c1 | inactive
CC(=O)OCC=C(C)C | inactive
N#Cc1ccc(C2CCCc3cncn32)cc1 (stereo not drawn) | inactive
Fc1ccc(Br)cc1 | inactive
CN(C)c1ccc2nc3ccc(=[N+](C)C)cc-3sc2c1 | inactive
Nc1ncnc2nc[nH]c12 | inactive
CC(=O)OCCc1ccccc1 | inactive
O=C(O)CCCC(=O)O | inactive
CCC(C)c1ccccc1 (stereo not drawn) | inactive
CC(=O)CCC1=C(C)CCCC1(C)C | inactive
CCC(C)C(=O)OC (stereo not drawn) | inactive
O=C(OCc1ccccc1)c1ccc(O)cc1 | inactive
CC(C)(C)NC(=O)[C@H]1CC[C@H]2[C@@H]3CC[C@H]4NC(=O)C=C[C@]4(C)[C@H]3CC[C@]12C | inactive

Compound | outcome
CCCCOCC(C)O (stereo not drawn) | inactive
CC(C)(O)Cc1ccccc1 | inactive
Cc1ccc(C)c(OCCCC(C)(C)C(=O)O)c1 | inactive
COc1cc(O)c(C(=O)c2ccccc2)cc1S(=O)(=O)O | inactive
C=C(C)[C@@H]1CC=C(C)CC1 | inactive
CC(=O)CCC=C(C)C | inactive
CCCCCCC=O | inactive
COC(=O)C=Cc1ccccc1 | inactive
CCCCC1C(=O)N(c2ccccc2)N(c2ccccc2)C1=O | inactive
c1ccc2cnccc2c1 | inactive
CCCc1ccc(O)c(OC)c1 | inactive
CC(=O)c1ccccc1O | inactive
CC1=CCC(C(C)C)C=C1 (stereo not drawn) | inactive
CC=CC(=O)OCC(C)C | inactive
CC(C=O)c1ccccc1 (stereo not drawn) | inactive
C=CCCCCCCCCC=O | inactive
